# The campaign covered roughly 390,000 compounds. About 910 (0.23%) were called active. Roughly 5% stayed inconclusive and do not appear here. The sample holds actives, similar compounds and a random draw of the others, so the mix is not that of the screen. Unmarked numbers belong to inactive results. Calls follow the shape of the dose curve; as a rule, active = well fitted inhibition curve with a large enough effect; inconclusive = small, poorly fitted or top-dose-only effect; inactive = no such curve, though single readings can be large or run the other way.
# Molecular target: Ubiquitin carboxyl-terminal hydrolase 1 (Homo sapiens) (UniProt O94782)
# Sequence (O94782 whole entry, looked up): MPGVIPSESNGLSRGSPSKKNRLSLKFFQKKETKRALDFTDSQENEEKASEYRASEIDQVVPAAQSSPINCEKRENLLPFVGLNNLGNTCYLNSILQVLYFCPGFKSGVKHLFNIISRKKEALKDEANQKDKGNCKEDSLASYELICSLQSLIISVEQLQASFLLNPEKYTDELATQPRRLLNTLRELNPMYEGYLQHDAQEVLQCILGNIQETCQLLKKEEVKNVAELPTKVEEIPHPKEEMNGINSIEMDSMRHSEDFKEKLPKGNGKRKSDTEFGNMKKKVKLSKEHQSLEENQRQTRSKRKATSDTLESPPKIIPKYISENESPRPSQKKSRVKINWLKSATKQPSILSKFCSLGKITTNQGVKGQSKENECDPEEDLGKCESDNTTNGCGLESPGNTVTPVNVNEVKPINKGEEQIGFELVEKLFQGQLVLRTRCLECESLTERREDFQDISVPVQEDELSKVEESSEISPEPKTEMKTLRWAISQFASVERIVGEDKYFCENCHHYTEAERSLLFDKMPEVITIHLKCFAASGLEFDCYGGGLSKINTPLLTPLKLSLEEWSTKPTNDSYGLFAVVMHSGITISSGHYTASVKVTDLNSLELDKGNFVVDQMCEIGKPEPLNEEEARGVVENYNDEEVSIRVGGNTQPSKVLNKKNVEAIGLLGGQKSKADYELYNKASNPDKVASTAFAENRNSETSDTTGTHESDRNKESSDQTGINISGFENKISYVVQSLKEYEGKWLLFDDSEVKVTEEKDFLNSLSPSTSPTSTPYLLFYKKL
# Test: Inhibitors of USP1/UAF1: Primary Screen; also: nearly all actives have a fitted effect of over 60% in size
# Details: recombinant USP1/UAF1, Ub-Rhodamine cleavage fluorescence; series mostly up to 57.1 µM; activity change, negative = inhibition: at the top concentration
# Text: Deubiquitinating enzymes (DUBs) are a class of enzymes that can cleave isopeptide bond formed between the C-terminal carboxylate of ubiquitin and a lysine side-chain amino group on the target protein. Among them, ubiquitin specific proteases (USPs) constitute the largest DUB family. Human USPs are emerging as promising targets for pharmacological intervention because of their connection to a number of human diseases, including prostate, colon and breast cancer (1, 2), pediatric acute lymphoblastic leukemia (3), and familial cylindromatosis (4). The advantage of inhibiting USPs lies in the potential specificity of therapeutic intervention that can lead to better efficacy and reduce nonspecific side effects. In a collaboration between the University of Delaware and the NIH Chemical Genomics Center, a high-throughput screen assay was developed to screen for USP1/UAF1 inhibitors. This miniaturized assay has a fluorescent read-out and is used to screen the NIH Molecular Libraries Small Molecule Repository (MLSMR) in order to identify a small molecule that inhibits USP1. NIH Chemical Genomics Center [NCGC] NIH Molecular Libraries Probe Centers Network [MLPCN] MLPCN Grant: DA030552 Assay Submitter (PI): Zhihao Zhuang, University of Delaware 1. Priolo, C., et al. (2006) The isopeptidase USP2a protects human prostate cancer from apoptosis. Cancer Res 66, 8625-8632 2. Popov, N., et al. (2007) The ubiquitin-specific protease USP28 is required for MYC stability. Nat Cell Biol 9, 765-774 3. De Pitta, C., et al. (2005) A leukemia-enriched cDNA microarray platform identifies new transcripts with relevance to the biology of pediatric acute lymphoblastic leukemia. Haematologica 90, 890-898 4. Kovalenko, A., et al. (2003) The tumour suppressor CYLD negatively regulates NF-kappaB signalling by deubiquitination. Nature 424, 801-805
# 3 microliters of reagents (buffer in columns 3 and 4 as negative control and 1nM USP1/UAF1 complex in columns 1, 2, and 5-48) are dispensed into Greiner black solid bottom 1536-well assay plates. Compounds are then transferred via Kalypsys pin tool equipped with 1536-pin array (10nl slotted pins, V&P Scientific, San Diego, CA). Following an incubation step of 15 min at room temperature, 1ul of Ub-Rho substrate (150nM final concentration) is added to initiate the reaction. The plates are immediately centrifuged at 1000 rpm for 15 seconds, and subsequently transferred to a ViewLux high-throughput CCD imager (PerkinElmer) wherein kinetic measurements of fluorescence are acquired using 480 nm excitation/540 nm emission filter set (6 reads every 60 seconds, see Table 1). All reagents are diluted in an assay buffer consisting of 50mM HEPES (pH 7.8), 0.5mM EDTA, 0.1 mg/ml BSA, 1mM TCEP, and 0.01% Tween-20.
# % is scaled to controls: 0 for no effect and ±100 for the full control effect; potency is read from the fitted curve at half-maximal effect.
Structure (SMILES),"activity change, negative = inhibition [%]",Potency
COc1cc(Cn2c(N)c(C(=O)NCc3ccco3)c3nc4ccccc4nc32)cc(OC)c1OC,,22.4 µM (active)
O=C1C2CCN(CC2)C1(CO)CO,-25.6,
COc1cc(C2c3cc4c(cc3C(O)C3COC(=O)C23)OCO4)cc(OC)c1OC (stereo not given),-15.3,
CN(C)CC1Oc2ccccc2OC1(O)c1ccccc1 (stereo not given),-24,
C[N+](C)(C)CCOP(=O)([O-])OC[C@H](O)CO,1.6,
COC(=O)C1=C(c2ccc(OCc3ccccc3)cc2)C[C@@H]2CC[C@H]1N2C(=O)NCc1cccc(F)c1,-16.5,
O=C1NC(=O)N(c2ccccc2)C(=O)/C1=C/c1ccc([N+](=O)[O-])s1,,28.2 µM (active)
Cn1cc(/C=C/c2nc3ccccc3c(=O)n2-c2ccccc2)c2ccccc21,-33.4,
Cc1ccc(-n2c(/C=C/c3cccc(C(F)(F)F)c3)nc3ccccc3c2=O)cc1,-2.31,
CC(=O)C1(O)CCC2C3CCC4=C(Cl)C(=O)CCC4(C)C3CCC21C (stereo not given),-6.63,
Cc1c(C(=O)O)cccc1-n1c(C)cc(/C=C2\C(=O)NC(=O)N(c3ccc4c(c3)OCO4)C2=O)c1C,-1.73,
Cc1ncoc1C(=O)NCC1=C(c2cccc3ccccc23)C[C@@H]2CC[C@H]1N2Cc1ccco1,-26.1,
COc1cccc(N2C(=O)NC(=O)/C(=C\c3cn(C)c4ccccc34)C2=O)c1,,11.2 µM (active)
COC(=O)C1=C(c2ccccc2)C[C@@H]2CC[C@H]1N2C(=O)NCc1ccco1,-13.6,
Cc1ccc(OC(=O)N(C)C[C@@H]2OCc3cnnn3CCCC(=O)N([C@H](C)CO)C[C@@H]2C)cc1,-16.6,

# From PubChem BioAssay AID743255 (National Center for Advancing Translational Sciences (NCATS), 2014)
